Measurements taken from PMC5540273 (PLoS ONE, 2017).

Assays:
Conditions in all cases: concentration: 1 μM,replicates: in singlicate; n = 1
[1] = tested on: ADCK4
[2] = tested on: AKT1
[3] = tested on: AKT2
[4] = tested on: AKT3
[5] = tested on: ALK
[6] = tested on: T1, AMPK-alpha1
T1 construct: gene PRKAA1

[7] = tested on: T2, AMPK-alpha2
T2 construct: gene PRKAA2

[8] = tested on: ANKK1
[9] = tested on: T3, ARK5
T3 construct: gene NUAK1

[10] = tested on: T4, ASK1
T4 construct: gene MAP3K5

[11] = tested on: T5, ASK2
T5 construct: gene MAP3K6

[12] = tested on: AURKA
[13] = tested on: AURKB
[14] = tested on: AURKC
[15] = tested on: AXL
[16] = tested on: T6, BIKE
T6 construct: gene BMP2K

[17] = tested on: BLK
[18] = tested on: BMPR1A
[19] = tested on: BMPR1B
[20] = tested on: BMPR2
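Further: KINOMEscan kinase panel screen.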

Row | Compound | %Inh [1] [%] | %Inh [2] [%] | %Inh [3] [%] | %Inh [4] [%] | %Inh [5] [%] | %Inh [6] [%] | %Inh [7] [%] | %Inh [8] [%] | %Inh [9] [%] | %Inh [10] [%] | %Inh [11] [%] | %Inh [12] [%] | %Inh [13] [%] | %Inh [14] [%] | %Inh [15] [%] | %Inh [16] [%] | %Inh [17] [%] | %Inh [18] [%] | %Inh [19] [%] | %Inh [20] [%]
1 | CN(c1ccc2c(c1)nc(NCc1ccc(F)cc1)n2C)c1ccnc(Nc2ccc(CS(C)(=O)=O)cc2)n1.Cl [GW813244] | 21 | 8 | 0 | 1 | 0 | 11 | 5 | 0 | 4 | 37 | 0 | 77 | 70 | 67 | 68 | 33 | 57 | 16 | 0 | 10
2 | Cl.c1ccc(Oc2ccc(Nc3ccnc4cc(-c5ccc(CN6CCNCC6)o5)ccc34)cc2)nc1 [GW567142] | 18 | 0 | 0 | 0 | 15 | 0 | 0 | 0 | 12 | 0 | 0 | 20 | 77 | 27 | 0 | 0 | 86 | 0 | 0 | 2
3 | CC(=O)Nc1nc2cnc(Nc3cc(NC(=O)c4cccc(CC(C)(C)C#N)c4)ccc3C)nc2s1 | 0 | 12 | 5 | 0 | 42 | 3 | 7 | 0 | 7 | 7 | 0 | 11 | 3 | 0 | 20 | 0 | 32 | 0 | 2 | 0
4 | Cn1cc(-c2cccc3c(N)c(C(N)=O)nnc23)cn1 | 11 | 0 | 0 | 15 | 10 | 47 | 49 | 19 | 0 | 1 | 33 | 6 | 27 | 53 | 22 | 70 | 6 | 16 | 21 | 72
5 | COc1cccc(OC)c1C(=O)Nc1cccc(-c2nn3ccccc3c2-c2ccnc(Nc3cccc(F)c3)n2)c1 [GSK361065] | 0 | 4 | 0 | 0 | 0 | 25 | 4 | 93.2 | 0 | 22 | 0 | 32 | 0 | 70 | 30 | 0 | 41 | 9 | 21 | 0
6 | Cn1ccc2ncnc(Oc3ccc(NC(=O)Nc4cnn(C(C)(C)C)c4)c(Cl)c3)c21 | 0 | 0 | 8 | 13 | 0 | 19 | 20 | 0 | 19 | 2 | 9 | 23 | 44 | 52 | 76 | 19 | 32 | 17 | 6 | 9
7 | C[C@@H](Oc1cc(-n2cnc3cc(-c4cnn(C)c4)ccc32)sc1C(N)=O)c1ccccc1Cl [GSK580432] | 29 | 0 | 0 | 0 | 31 | 39 | 27 | 0 | 98.7 | 0 | 15 | 38 | 90.6 | 100 | 97.4 | 100 | 89 | 19 | 0 | 0
8 | CC(C(=O)NC1CCN(c2ccnc(Nc3ccc(F)cc3)n2)C1)c1ccc(Cl)cc1 (stereo not drawn) [GSK1379713] | 13 | 0 | 0 | 0 | 5 | 10 | 0 | 4 | 0 | 0 | 0 | 0 | 36 | 47 | 11 | 16 | 32 | 0 | 0 | 0
9 | O=C(Nc1ccc(Oc2ccc3nc(NC(=O)C4CC4)cn3n2)c(F)c1)c1cccn(-c2ccccc2)c1=O | 0 | 18 | 13 | 30 | 0 | 0 | 3 | 0 | 0 | 3 | 0 | 0 | 4 | 42 | 90.4 | 25 | 90.3 | 12 | 0 | 0
10 | CN(c1ccccc1CNc1nc(Nc2ccc3c(c2)CC(=O)N3)ncc1C(F)(F)F)S(C)(=O)=O | 0 | 0 | 0 | 0 | 92.4 | 74 | 70 | 0 | 92.1 | 0 | 0 | 97.2 | 98.7 | 84 | 92.4 | 56 | 64 | 12 | 0 | 0
11 | Cn1ccc2ncnc(Oc3ccc(NC(=O)Nc4cc(C(C)(C)C)on4)c(Cl)c3)c21 | 19 | 18 | 0 | 0 | 38 | 0 | 21 | 10 | 4 | 11 | 0 | 6 | 88 | 15 | 97.2 | 0 | 87 | 7 | 16 | 5
12 | Cn1ccc2ncnc(Oc3ccc(NC(=O)Nc4cncc(C(F)(F)F)c4)c(Cl)c3)c21 | 0 | 6 | 13 | 0 | 0 | 0 | 0 | 0 | 0 | 0 | 0 | 0 | 25 | 0 | 59 | 0 | 9 | 0 | 0 | 0
13 | Nc1nccc(-c2ccc3c(N)n[nH]c3c2)n1 [GSK1034945] | 33 | 0 | 10 | 0 | 20 | 0 | 0 | 31 | 0 | 0 | 0 | 0 | 0 | 51 | 0 | 94.4 | 25 | 12 | 87 | 0
14 | CCNCC(Cc1ccccc1)NC(=O)c1cc(Br)c(-c2ccnc3[nH]ccc23)s1.Cl.Cl (stereo not drawn) [GSK1383280] | 89 | 93.7 | 81 | 88 | 42 | 49 | 45 | 8 | 60 | 0 | 0 | 96.2 | 93.6 | 86 | 63 | 79 | 0 | 0 | 0 | 0
15 | CS(=O)(=O)Nc1ccc(-c2ccnc3[nH]ccc23)cc1 [GSK993273] | 22 | 0 | 21 | 0 | 18 | 94.4 | 0 | 27 | 0 | 44 | 21 | 39 | 48 | 76 | 76 | 97.5 | 0 | 1 | 3 | 43
16 | COc1cccc(CNC(=O)NC2CCN(c3ccnc(Nc4cc(OC)c(OC)c(OC)c4)n3)C2)c1 (stereo not drawn) [GSK1379765] | 92.3 | 0 | 17 | 0 | 72 | 0 | 2 | 42 | 45 | 7 | 0 | 85 | 91.4 | 79 | 30 | 53 | 9 | 0 | 0 | 23
17 | COc1cccc(C2=C(Nc3cccc(Cl)c3)C(=O)NC2=O)c1 [SB-341556] | 0 | 0 | 0 | 0 | 32 | 0 | 0 | 0 | 0 | 5 | 22 | 0 | 15 | 3 | 12 | 34 | 72 | 0 | 0 | 0
18 | OCCn1cc(-c2cnc3nnn(Cc4ccc5ncccc5c4)c3n2)cn1 | 0 | 0 | 0 | 45 | 0 | 3 | 0 | 0 | 0 | 19 | 0 | 0 | 0 | 0 | 0 | 0 | 4 | 7 | 0 | 0
19 | COc1cc2nccc(Nc3ccc(Oc4ccccc4)cc3)c2cc1OC.Cl [GI261656] | 40 | 0 | 0 | 0 | 4 | 0 | 0 | 0 | 7 | 0 | 0 | 22 | 17 | 0 | 10 | 6 | 99.2 | 0 | 0 | 7
20 | CSc1nccc(-c2c(-c3ccc(F)cc3)ncn2CCCN2CCOCC2)n1.Cl [SB-217146] | 25 | 14 | 0 | 0 | 0 | 0 | 0 | 1 | 0 | 0 | 0 | 7 | 35 | 0 | 0 | 0 | 0 | 0 | 4 | 39
21 | COc1cc2c(Nc3ccc(NC(=O)c4ccccc4)cc3)ncnc2cc1OCCCN1CCOCC1 [GSK301329] | 0 | 0 | 0 | 0 | 9 | 0 | 0 | 17 | 28 | 0 | 20 | 94.5 | 95.6 | 70 | 55 | 28 | 96.7 | 0 | 0 | 0
